# SKKanGAS inh: SKKanGAS growth inhibition | inhibition, % at 7.5 µM | 300,000 compounds, 1.3% hits | S. pyogenes SKKanGAS, kanamycin growth, BacTiter-Glo, 6 h;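 active = mean replicate score, as percent of positive control median, at least 50; inconclusive = mean below 50 but one replicate at or above 50; inactive = mean and every replicate below 50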;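 note: strain carries kanamycin resistance gene driven by streptokinase promoter and grows in 40 µg/ml kanamycin; loss of luminescence reflects streptokinase promoter inhibition or plain growth inhibition; 0% = median of DMSO wells and 100% = positive control at its reference dose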
# tim23-1 inh: growth inhibitors of tim23-1 mutant yeast. S. cerevisiae tim23-1 growth, BacTiter-Glo luminescence, 24 h. AID 463212. 330,000 compounds, 1.3% hits. inhibition, % at 20 µM;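 active = growth inhibition of the mutant yeast at or above 50%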;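 note: temperature-sensitive mutant grown at 25 °C; plate controls were DMSO-treated mutant yeast for no effect and medium wells lacking yeast for full effect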
# NALP3 yeast inh: NALP3 inhibition in yeast. AID 2825. 330,000 compounds, 0.39% hits. inhibition, % at 10 µM. Yeast reconstituted NLRP3/ASC/caspase-1, beta-gal luminescence, 24 h;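 active = inhibition of 50% or more; inactive = inhibition below 50%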;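 note: plate controls were induced DMSO wells for no effect and uninduced yeast grown without galactose for full effect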
# tim10-1 inh: inhibits growth of tim10-1 mutant yeast. S. cerevisiae tim10-1 ts strain growth, BacTiter-Glo, 24 h. inhibition, % at 20 µM. 330,000 compounds, 2.2% hits;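 active = inhibition of at least 40%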;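 note: mutant grown at 25 °C; 0% = DMSO wells with yeast and 100% = wells holding no yeast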
# PfHsp90 yeast 2: growth inhibition of yeast expressing Plasmodium Hsp90 | S. cerevisiae expressing PfHsp90, BacTiter-Glo ATP, 48 h; yeast lacking PDR1 and PDR3 efflux regulators | 310,000 compounds, 0.32% hits | inhibition, % at 9.4 µM;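 active = every replicate shows inhibition above about 80%, whatever the replicate mean, limit read from the data; inconclusive = mean inhibition reaches the set limit but some replicate falls short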;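 note: 0% = DMSO neutral controls and 100% = 20 µM radicicol positive controls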
# TIM10 inh: inhibits growth of TIM10 yeast strain; S. cerevisiae TIM10 strain growth, BacTiter-Glo luminescence, 24 h; inhibition, % at 10 µM; 330,000 compounds, 1.4% hits; AID 463195;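 active = inhibition of 40% or more at the single tested concentration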;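 note: wild-type TIM10 isogenic control strain grown at permissive 25 °C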
# TIM10 conf: confirmation of TIM10 yeast growth inhibitors | inhibition, % at 10 µM | 4,600 compounds, 63% hits | S. cerevisiae tim10 strain growth, BacTiter-Glo luminescence, 24 h | shares compounds with TIM10 inh;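 active = inhibition of yeast growth at or above a set limit in either of two replicates at 10 µM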;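 note: this counterscreen used the strain with wild-type TIM10; 0% = yeast with DMSO and 100% = medium wells lacking yeast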
# * marks the source's active call; other numbers are inactive results; ? = inconclusive; nt = no result shown. In the library only some 4.6% were active in any assay of this set; here they are far more common.
SMILES,SKKanGAS inh,tim23-1 inh,NALP3 yeast inh,tim10-1 inh,PfHsp90 yeast 2,TIM10 inh,TIM10 conf
O=C(NC1CCCC1)C(c1ccc(F)cc1)N(Cc1ccc(Cl)cc1)C(=O)CCl (stereo not given),-2,46,-3,32,-33,42*,43*
Cc1ccc(-c2csc(NC(=O)C3=NN(c4ccccc4)C(=O)CC3)n2)cc1,10,34,10,33,7,40*,33*
CC1(C)CC2(CC(c3ccccc3F)c3ccc(O)c(O)c3O2)NC(=S)N1 (stereo not given),10,-2,26,12,-1,-2,nt
CCOC(=O)C1CCN(C(=O)c2ccc3c(c2)NC(=O)/C(=C\c2ccc(C)cc2)S3)CC1,69*,47,25,21,-2,41*,-4
CC(C)CNC(=O)c1ccc(NC(=O)c2ccccc2[N+](=O)[O-])cc1,6,-8,-3,-2,6,-10,nt
CCOC(=O)c1cccc(NC(=O)c2ccco2)c1,-4,45,39,29,-3,46*,26
O=C(Nc1ccc2c(c1)ncn2-c1ccccc1)c1ccco1,3,28,38,29,-4,51*,50*
O=C(CCSc1nc(-c2ccco2)cc(C(F)(F)F)n1)N1CCN(c2ccccn2)CC1,5,33,13,36,-2,40*,32*
CN(Cc1ccccc1)C(=S)NC(=O)c1ccc(-c2ccccc2)cc1,25,6,22,11,1,8,nt
Cc1cc(C(=O)CCl)c(C)n1Cc1ccco1,0,34,-83,38,nt,46*,34*
CC(NS(=O)(=O)c1cccc(C(=O)NCc2ccncc2)c1)c1ccccc1 (stereo not given),nt,16,8,2,8,-2,nt
C/C(N)=C(/C#N)C(=O)COC(=O)CNC(=O)c1ccc(Cl)cc1Cl,-3,7,13,10,18,4,nt
Cc1ccc2cc3cc(C(=O)N4CCCCC4C)oc3nc2c1 (stereo not given),-1,40,18,32,20,50*,-30
CCCNC(=O)c1ccc2c(c1)ncn2-c1cc(C)cc(C)c1,5,38,9,27,-2,42*,22
Cc1ccc(S(=O)(=O)N2CCOCC2)cc1NC(=O)CSc1nnnn1C,-2,-9,11,7,nt,-20,nt
O=C(CSc1ccccc1)N1CCN(C(=O)c2ccco2)CC1,4,9,5,9,26,10,nt
COc1ccc(NC(=O)c2cc3n(n2)C(C(F)(F)F)CC(c2ccc4c(c2)OCO4)N3)cc1OC (stereo not given),nt,34,13,38,-2,41*,35*
COc1cccc(Nc2nc(-c3sc(N)nc3C)cs2)c1,35,23,22,15,21,10,nt
Cc1cccc(C(=O)N[C@H](C(=O)Nc2ccc(C)c(S(=O)(=O)N(C)C)c2)C(C)C)c1,10,-8,-9,9,2,-5,nt
CCCN1CCC2(CC1)C(C#N)=C(N)Oc1c2sc2nc(C)cc(C)c12,10,10,22,0,25,-7,nt
Cc1c(C(=O)OC2CCCCC2)[nH]c2c1C(=O)CC(C)(C)C2,2,21,36,-7,-23,96*,-7
Cc1cc(Cl)ccc1OCC(=O)NNC(=O)c1cccnc1,-2,2,3,-22,-32,80*,-7
COc1ccc(/C=C(/C(=O)Nc2ccccc2C(=O)N2CCCC2)c2ccccc2)cc1,7,30,-6,34,nt,43*,28
Cc1ccc(C)c(Oc2coc3cc(OC(=O)c4cccs4)ccc3c2=O)c1,9,26,21,31,3,40*,23
COCCSc1nnc(NC(=O)c2ccco2)s1,-2,16,18,6,nt,67*,12
SMILES,SKKanGAS inh,tim23-1 inh,NALP3 yeast inh,tim10-1 inh,PfHsp90 yeast 2,TIM10 inh,TIM10 conf
Cc1cccc(Cn2cnc3ccccc32)c1,-4,4,-2,18,-9,12,nt
O=C(Oc1ccc2c3c(c(=O)oc2c1)CCCC3)c1ccco1,6,50,18,30,13,44*,45*
COc1ccc(OCCCC(=O)Nc2cc(S(=O)(=O)N3CCCCC3)ccc2C)cc1,nt,17,14,2,4,2,nt
Cc1cccc(C(=O)Nc2ccc(C(=O)/C=C/c3cccnc3)cc2)c1,4,nt,nt,nt,-58,nt,nt
COc1ccc(Oc2nnnn2-c2ccccc2)cc1,-7,9,10,20,nt,16,nt
O=C(c1ccccc1)N1CCSc2sccc2C1=O,6,nt,nt,nt,-3,nt,nt
c1ccc2c(c1)NC1(CCCCCC1)n1c-2nc2ccccc21,0,46,41,3,-16,42*,27
COc1ccc(CNC(=S)NC2CCCC2)cc1,2,12,13,7,12,15,nt
CC(C)Cn1c(SCC(N)=O)nnc1-c1cccc(S(=O)(=O)N2CCOCC2)c1,nt,1,11,-16,-21,58*,-6
N/C(=N\OC(=O)c1ccc2ccccc2c1)c1ccccn1,-4,13,5,36,20,45*,51*
COc1ccc(C2c3ccc4ccccc4c3Oc3ncn(CCN4CCOCC4)c(=N)c32)cc1 (stereo not given),4,-4,2,31,-9,11,nt
Cc1cc(Br)cc(Br)c1OCC(=O)NNC(=O)c1ccoc1C,-6,10,14,1,6,-5,nt
CC(C)Oc1cccc(C(=O)C2CCCN(C(=O)CCn3cnnn3)C2)c1 (stereo not given),-2,21,1,2,14,-9,nt
CCOC(=O)NC(=S)Nc1ccc(C(C)(C)C)cc1Br,9,45,21,38,2,50*,39*
Cc1ccc(NC(=O)c2c(F)cccc2Cl)cc1S(=O)(=O)N1CCOCC1,nt,21,5,21,5,15,nt
COc1ccc(Oc2ccc(/C=C/C(=O)c3ccc(O)cc3)cc2[N+](=O)[O-])cc1,-11,49,32,31,-17,44*,39*
O=C(COC(=O)c1ccc([N+](=O)[O-])o1)Nc1ccc(Br)cc1F,nt,19,2,-32,nt,47*,50*
O=C1c2cccc(OCC(=O)N3CCCc4ccccc43)c2CCN1Cc1ccc(F)cc1,9,43,3,34,-13,43*,-50
N/C(=N\NC(=O)c1ccccc1)c1cc2ccccc2oc1=O,-11,12,28,-4,-9,48*,17
S=C(NCc1ccccc1)N1CCN(c2cccc(Cl)c2)CC1,11,45,23,26,-7,46*,15
CC1CCC2(CC1)NC(=O)N(NC(=O)CCc1c[nH]c3ccccc13)C2=O (stereo not given),nt,0,15,13,-14,5,nt

# Compound activity as filed in PubChem.
